Reference: PubChem BioAssay AID1159580 (chemical genetic matrix, 2015)
The whole screen tested about 5,500 compounds, of which about 2,000 (36%) were called active. Another 18% or so got no clear call; they are omitted. No stated cut-off is given here; in the data, active means normalized growth mostly below about 0.91 (no sharp cut-off); inconclusive means no clear call, values can overlap the other calls; inactive means mostly above about 0.92. This is one part of the list.

Test: chemical genetic growth profiling, strain panel (AID 1159580);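 further: tested at 20 µM; growth read once vehicle control cultures reached saturation at 30 °C; 1 = growth at the plate median or of vehicle wells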
Settings: growth OD

Measured: normalized growth

CNC(C)(C)Cc1ccccc1
inactive: S. cerevisiae deletion strains, locus YJR043C, strain POL32, stronger effect = lower value 0.977 | S. cerevisiae deletion strains, locus YJR066W, strain TOR1, stronger effect = lower value 1.01 | S. cerevisiae deletion strains, locus YKL009W, strain mrt4, stronger effect = lower value 0.988 | S. cerevisiae deletion strains, locus YKL068W, stronger effect = lower value 1 | S. cerevisiae deletion strains, locus YKL085W, strain MDH1 (second series), stronger effect = lower value 1.01 | S. cerevisiae deletion strains, locus YKL085W, strain MDH1, stronger effect = lower value 1.01 | S. cerevisiae deletion strains, locus YKL160W, strain elf1, stronger effect = lower value 1.01 | S. cerevisiae deletion strains, locus YKL190W, strain CNB1, stronger effect = lower value 1.01 | S. cerevisiae deletion strains, locus YKR001C, strain vps1, stronger effect = lower value 0.991 | S. cerevisiae deletion strains, locus YKR026C, strain gcn3, stronger effect = lower value 1.02 | S. cerevisiae deletion strains, locus YKR091W, strain srl3, stronger effect = lower value 1 | S. cerevisiae deletion strains, locus YLL001W, strain dnm1, stronger effect = lower value 1.01 | S. cerevisiae deletion strains, locus YLL026W, stronger effect = lower value 1.02 | S. cerevisiae deletion strains, locus YLL041C, strain sdh2, stronger effect = lower value 1.02 | S. cerevisiae deletion strains, locus YLR027C, strain aat2, stronger effect = lower value 1.02 | S. cerevisiae deletion strains, locus YLR039C, strain RIC1, stronger effect = lower value 1.04 | S. cerevisiae deletion strains, locus YLR058C, strain SHM2, stronger effect = lower value 1.01 | S. cerevisiae deletion strains, locus YLR102C, strain apc9, stronger effect = lower value 1.01 | S. cerevisiae deletion strains, locus YLR113W, strain HOG1, stronger effect = lower value 1.06 | S. cerevisiae deletion strains, locus YLR221C, strain rsa3, stronger effect = lower value 1.02 | S. cerevisiae deletion strains, locus YLR258W, strain gsy2, stronger effect = lower value 1.02 | S. cerevisiae deletion strains, locus YLR262C, strain YPT6 (second series), stronger effect = lower value 1 | S. cerevisiae deletion strains, locus YLR262C, strain YPT6, stronger effect = lower value 1.02 | S. cerevisiae deletion strains, locus YLR268W, strain sec22, stronger effect = lower value 1 | S. cerevisiae deletion strains, locus YLR320W, strain mms22, stronger effect = lower value 1.04 | S. cerevisiae deletion strains, locus YLR330W, strain CHS5, stronger effect = lower value 1.01 | S. cerevisiae deletion strains, locus YLR342W, strain FKS1 (second series), stronger effect = lower value 1.08 | S. cerevisiae deletion strains, locus YLR342W, strain FKS1, stronger effect = lower value 1.02 | S. cerevisiae deletion strains, locus YLR357W, strain rsc2, stronger effect = lower value 0.988 | S. cerevisiae deletion strains, locus YLR370C, strain arc18, stronger effect = lower value 1.01 | S. cerevisiae deletion strains, locus YLR371W, strain rom2, stronger effect = lower value 1.01 | S. cerevisiae deletion strains, locus YLR384C, strain iki3, stronger effect = lower value 1.01 | S. cerevisiae deletion strains, locus YLR418C, strain cdc73, stronger effect = lower value 1.01 | S. cerevisiae deletion strains, locus YML016C, strain PPZ1, stronger effect = lower value 1.01 | S. cerevisiae deletion strains, locus YML032C, strain rad52, stronger effect = lower value 0.985 | S. cerevisiae deletion strains, locus YML120C, strain ndi1, stronger effect = lower value 1.02 | S. cerevisiae deletion strains, locus YML124C, strain tub3, stronger effect = lower value 1.01 | S. cerevisiae deletion strains, locus YMR058W, strain fet3, stronger effect = lower value 1 | S. cerevisiae deletion strains, locus YMR078C, strain ctf18, stronger effect = lower value 0.999 | S. cerevisiae deletion strains, locus YMR125W, strain sto1, stronger effect = lower value 1.02 | S. cerevisiae deletion strains, locus YMR129W, stronger effect = lower value 1.01 | S. cerevisiae deletion strains, locus YMR205C, strain PFK2, stronger effect = lower value 1.03 | S. cerevisiae deletion strains, locus YMR223W, strain ubp8, stronger effect = lower value 1.02 | S. cerevisiae deletion strains, locus YMR231W, strain pep5, stronger effect = lower value 1.02 | S. cerevisiae deletion strains, locus YMR307W, strain GAS1, stronger effect = lower value 1.02 | S. cerevisiae deletion strains, locus YNL067W, strain RPL9B, stronger effect = lower value 0.988 | S. cerevisiae deletion strains, locus YNL071W, strain lat1, stronger effect = lower value 1.01 | S. cerevisiae deletion strains, locus YNL128W, strain TEP1, stronger effect = lower value 1.03 | S. cerevisiae deletion strains, locus YNL183C, strain NPR1, stronger effect = lower value 1 | S. cerevisiae deletion strains, locus YNL209W, strain ssb2, stronger effect = lower value 1.02 | S. cerevisiae deletion strains, locus YNL233W, strain BNI4, stronger effect = lower value 0.995 | S. cerevisiae deletion strains, locus YNL248C, strain rpa49, stronger effect = lower value 1.01 | S. cerevisiae deletion strains, locus YNL250W, strain rad50, stronger effect = lower value 1.02 | S. cerevisiae deletion strains, locus YNL271C, strain bni1, stronger effect = lower value 0.997 | S. cerevisiae deletion strains, locus YNL298W, strain CLA4, stronger effect = lower value 1 | S. cerevisiae deletion strains, locus YNL307C, strain MCK1, stronger effect = lower value 1.01 | S. cerevisiae deletion strains, locus YNL322C, strain KRE1 (second series), stronger effect = lower value 1.02 | S. cerevisiae deletion strains, locus YNL322C, strain KRE1, stronger effect = lower value 1 | S. cerevisiae deletion strains, locus YNR049C, strain mso1, stronger effect = lower value 1.01 | S. cerevisiae deletion strains, locus YNR052C, strain pop2, stronger effect = lower value 1 | S. cerevisiae deletion strains, locus YOL006C, strain TOP1, stronger effect = lower value 0.958 | S. cerevisiae deletion strains, locus YOL012C, strain htz1 1.02 | S. cerevisiae deletion strains, locus YOL147C, strain pex11, stronger effect = lower value 1.01 | S. cerevisiae deletion strains, locus YOR001W, strain rrp6, stronger effect = lower value 1.03 | S. cerevisiae deletion strains, locus YOR061W, strain CKA2, stronger effect = lower value 1.01 | S. cerevisiae deletion strains, locus YOR069W, strain VPS5, stronger effect = lower value 1.01 | S. cerevisiae deletion strains, locus YOR070C, strain gyp1, stronger effect = lower value 1.01 | S. cerevisiae deletion strains, locus YOR080W, strain dia2, stronger effect = lower value 1.02 | S. cerevisiae deletion strains, locus YOR083W, strain WHI5, stronger effect = lower value 1.02 | S. cerevisiae deletion strains, locus YOR106W, strain vam3, stronger effect = lower value 1.03 | S. cerevisiae deletion strains, locus YOR136W, strain idh2, stronger effect = lower value 0.994 | S. cerevisiae deletion strains, locus YOR144C, strain elg1, stronger effect = lower value 0.995 | S. cerevisiae deletion strains, locus YOR184W, strain ser1, stronger effect = lower value 0.998 | S. cerevisiae deletion strains, locus YOR231W, strain MKK1, stronger effect = lower value 1.03 | S. cerevisiae deletion strains, locus YOR265W, strain rbl2, stronger effect = lower value 1.01 | S. cerevisiae deletion strains, locus YOR270C, strain vph1, stronger effect = lower value 1.04 | S. cerevisiae deletion strains, locus YOR290C, strain snf2, stronger effect = lower value 1.01 | S. cerevisiae deletion strains, locus YOR316C, strain cot1, stronger effect = lower value 1.01 | S. cerevisiae deletion strains, locus YPL051W, strain arl3, stronger effect = lower value 1.02 | S. cerevisiae deletion strains, locus YPL078C, strain atp4, stronger effect = lower value 1.01 | S. cerevisiae deletion strains, locus YPL106C, strain sse1, stronger effect = lower value 1.05 | S. cerevisiae deletion strains, locus YPL240C, strain hsp82, stronger effect = lower value 1.01 | S. cerevisiae deletion strains, locus YPL241C, strain CIN2, stronger effect = lower value 1.01 | S. cerevisiae deletion strains, locus YPL256C, strain CLN2, stronger effect = lower value 1.02 | S. cerevisiae deletion strains, locus YPR119W, strain clb2, stronger effect = lower value 1.01 | S. cerevisiae deletion strains, locus YPR141C, strain kar3, stronger effect = lower value 0.998 | S. cerevisiae deletion strains, locus YPR163C, strain tif3, stronger effect = lower value 0.999 | S. cerevisiae deletion strains, locus YPR167C, strain met16, stronger effect = lower value 1 | S. cerevisiae deletion strains, strain wtn01, stronger effect = lower value 0.999 | S. cerevisiae strains, strain wild type, stronger effect = lower value 1.01
